Measured values reported in PubChem BioAssay.
For some assays here: Entries with a potency or affinity are not part of this list. Active and inactive are the calls of the source. Unless noted, how the calls were made is not given here.

How the values were obtained:
[1] = antimalarial activity against Dd2 strain (AID 2302;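 active means growth inhibition above 50% at the single 2 µM test dose, taken to imply half-maximal potency below 2 µM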;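 further: 0% = DMSO untreated growth and 100% = chloroquine plus artemisinin killed control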); conditions: P. falciparum Dd2 in RBCs, LDH growth readout, 72 h; at 2 µM; stronger effect = higher value
[2] = HepG2 cytotoxicity, primary screen, cytotoxicity control for P. falciparum antimalarial project, cell-based, ATP luminescence (AID 2303;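 active means inhibition above 50%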;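 further: 0% = DMSO wells and 100% = digitonin-killed cells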); conditions: HepG2 viability, 24-48 h, at 10 µM, stronger effect = higher value
[3] = target: L-lactate dehydrogenase (Plasmodium falciparum (isolate CDC / Honduras)) (UniProt Q27743); assay: PfLDH activity inhibition – cell lysate, 3D7 strain, counter-screen for P. falciparum growth inhibition project (AID 2304);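 further: 0% = vehicle and 100% = reference inhibitor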; conditions: P. falciparum 3D7 crude extract, LDH APAD/NBT absorbance; at 2 µM; stronger effect = higher value
L-lactate dehydrogenase (Plasmodium falciparum (isolate CDC / Honduras)), sequence (Q27743 whole entry, looked up): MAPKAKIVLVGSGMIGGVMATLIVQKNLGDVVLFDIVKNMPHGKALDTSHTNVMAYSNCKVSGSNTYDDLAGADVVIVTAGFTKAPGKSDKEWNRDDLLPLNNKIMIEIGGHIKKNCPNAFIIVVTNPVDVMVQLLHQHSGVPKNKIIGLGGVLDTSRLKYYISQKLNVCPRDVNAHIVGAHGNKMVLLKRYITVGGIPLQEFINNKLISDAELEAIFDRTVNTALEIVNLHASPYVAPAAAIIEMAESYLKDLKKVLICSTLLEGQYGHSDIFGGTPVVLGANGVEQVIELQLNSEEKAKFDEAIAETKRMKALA

[4] = inhibition of 3D7 malaria parasite growth – strain 3D7 (AID 2306);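 further: 0% = DMSO wells and 100% = chloroquine plus artemisinin control wells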; conditions: P. falciparum 3D7 erythrocytic growth, LDH absorbance, 72 h; at 2 µM; stronger effect = higher value
[5] = target: Calcium-dependent protein kinase 1 (Plasmodium falciparum (isolate 3D7)) (UniProt P62344); assay: PfCDPK1 kinase inhibitors, biochemical, TCAMS library (AID 1159585; cut-off not given, nearly all actives have IC50 up to about 0.98 µM;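 further: inhibitors leave more ATP so luminescence rises with inhibition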); conditions: recombinant PfCDPK1, Kinase-Glo ATP depletion luminescence
Calcium-dependent protein kinase 1 (Plasmodium falciparum (isolate 3D7)), sequence (P62344 whole entry, looked up): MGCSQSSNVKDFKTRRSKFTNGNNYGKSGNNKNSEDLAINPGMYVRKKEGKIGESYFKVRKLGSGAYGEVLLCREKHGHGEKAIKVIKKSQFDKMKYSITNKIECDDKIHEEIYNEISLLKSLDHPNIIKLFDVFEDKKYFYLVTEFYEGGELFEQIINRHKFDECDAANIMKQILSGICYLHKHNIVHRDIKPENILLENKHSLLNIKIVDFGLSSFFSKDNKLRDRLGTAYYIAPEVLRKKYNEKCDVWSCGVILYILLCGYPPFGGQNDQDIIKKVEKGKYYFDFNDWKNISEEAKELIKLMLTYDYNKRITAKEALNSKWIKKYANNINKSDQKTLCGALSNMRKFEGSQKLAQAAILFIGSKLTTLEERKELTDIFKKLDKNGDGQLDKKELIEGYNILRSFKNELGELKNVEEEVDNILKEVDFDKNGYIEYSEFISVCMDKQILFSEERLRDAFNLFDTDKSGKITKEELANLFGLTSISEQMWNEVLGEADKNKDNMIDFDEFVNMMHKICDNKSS

[6] = target: Plasmodium falciparum protein kinase 6 (PK6, PF3D7_1337100) (UniProt Q8IDW1); assay: PfPK6 kinase inhibitors, biochemical, TCAMS library (AID 1159586); conditions: recombinant PfPK6, Kinase-Glo ATP depletion luminescence
Plasmodium falciparum protein kinase 6 (PK6, PF3D7_1337100), sequence (Q8IDW1 1-305): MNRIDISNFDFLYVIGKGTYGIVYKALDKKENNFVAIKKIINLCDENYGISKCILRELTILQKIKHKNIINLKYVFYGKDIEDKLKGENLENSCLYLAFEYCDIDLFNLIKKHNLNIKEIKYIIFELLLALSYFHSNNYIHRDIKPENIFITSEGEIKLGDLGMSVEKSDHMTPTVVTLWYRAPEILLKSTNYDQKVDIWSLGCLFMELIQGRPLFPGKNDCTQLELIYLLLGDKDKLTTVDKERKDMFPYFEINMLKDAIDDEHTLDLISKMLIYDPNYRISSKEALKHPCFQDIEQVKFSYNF

[7] = target: Protein kinase 7 (PK7), Plasmodium falciparum 3D7 (PF3D7_0213400) (UniProt Q7YTF7); assay: inhibition of Plasmodium PK7 catalytic activity – biochemical, TCAMS antimalarial set, Kinase-Glo luminescence (AID 1159587); conditions: recombinant PfPK7, Kinase-Glo ATP depletion luminescence
Protein kinase 7 (PK7), Plasmodium falciparum 3D7 (PF3D7_0213400), sequence (Q7YTF7 1-343): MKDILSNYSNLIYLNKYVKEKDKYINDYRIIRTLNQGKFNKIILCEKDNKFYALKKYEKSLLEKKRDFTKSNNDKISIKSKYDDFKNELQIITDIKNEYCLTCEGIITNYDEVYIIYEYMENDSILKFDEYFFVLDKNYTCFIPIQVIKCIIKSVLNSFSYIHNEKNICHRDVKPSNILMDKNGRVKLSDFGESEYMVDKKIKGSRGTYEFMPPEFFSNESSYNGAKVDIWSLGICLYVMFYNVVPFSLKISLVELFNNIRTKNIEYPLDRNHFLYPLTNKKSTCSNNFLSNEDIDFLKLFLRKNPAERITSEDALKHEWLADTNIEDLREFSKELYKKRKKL

[8] = target: Calcium-dependent protein kinase 4 (Plasmodium falciparum (isolate 3D7)) (UniProt Q8IBS5); assay: PfCDPK4 kinase inhibitors, biochemical, TCAMS library (AID 1159588; cut-off not given, nearly all actives have IC50 up to about 0.91 µM); conditions: recombinant PfCDPK4, Kinase-Glo ATP depletion luminescence
Calcium-dependent protein kinase 4 (Plasmodium falciparum (isolate 3D7)), sequence (Q8IBS5 whole entry, looked up): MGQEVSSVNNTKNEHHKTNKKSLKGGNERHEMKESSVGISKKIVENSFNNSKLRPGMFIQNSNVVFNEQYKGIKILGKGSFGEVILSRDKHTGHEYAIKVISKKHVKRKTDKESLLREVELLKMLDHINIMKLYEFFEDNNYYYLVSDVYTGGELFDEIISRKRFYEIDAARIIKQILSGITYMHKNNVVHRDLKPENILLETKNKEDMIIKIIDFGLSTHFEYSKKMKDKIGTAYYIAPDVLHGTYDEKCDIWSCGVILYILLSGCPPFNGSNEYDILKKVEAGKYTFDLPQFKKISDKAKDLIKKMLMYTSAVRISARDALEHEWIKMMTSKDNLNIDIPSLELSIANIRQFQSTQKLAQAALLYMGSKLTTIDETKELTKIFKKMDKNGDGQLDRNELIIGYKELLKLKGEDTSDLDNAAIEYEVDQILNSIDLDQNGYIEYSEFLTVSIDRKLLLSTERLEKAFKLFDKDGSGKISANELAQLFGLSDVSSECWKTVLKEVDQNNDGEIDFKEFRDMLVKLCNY

COc1cc2c(cc1C(F)(F)F)N(C(=O)Nc1cc(Br)cc(-c3cccnc3)c1)CC2
inactive: growth inhibition [1] 34% | inhibition [2] 8% | inhibition [3] -1% | outcome [5] | outcome [6] | outcome [7] | outcome [8]
active: growth inhibition [4] 96%

O=c1cc(NCCCNCc2cc(Br)ccc2F)[nH]c2ccccc12
active: growth inhibition [4] 95%
inactive: growth inhibition [1] 14% | inhibition [2] -2% | inhibition [3] 6% | outcome [5] | outcome [6] | outcome [7] | outcome [8]

Cc1cccc(-c2nc3[nH]c(=O)cc(NC(=O)C(C)C)n3n2)c1
inactive: inhibition [2] -12% | inhibition [3] 0% | outcome [5] | outcome [6] | outcome [7] | outcome [8]
active: growth inhibition [1] 93% | growth inhibition [4] 96%

NCCCNc1nc(Nc2ccc(C(F)(F)F)cc2F)c2c(=O)[nH]ccc2n1
inactive: growth inhibition [1] 15% | inhibition [2] 23% | inhibition [3] -1% | outcome [5] | outcome [6] | outcome [7] | outcome [8]
active: growth inhibition [4] 95%
